Bioassay records: PubChem BioAssay, National Center for Advancing Translational Sciences (NCATS)
Methyltransferases – Primary Screen for Target Class Profiling of Small Molecule Inhibitors of Methyltransferases; purified enzyme, MTase-Glo SAH luminescence; active compounds read low; calls only at 40 µM; hit rate 3.9% among 25,000; AID 1745853, 2022; call rule not given here
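Each enzyme was reacted with SAM and its substrate, with compounds tested once at 40 uM; SAH formed was read by MTase-Glo luminescence.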
Of the large screens only hits and unclear results are named; the others gave an inactive call; ! = not active in a repeat. Shown is part of a subset that was picked to be rich in hits.

Cc1ccc(C)c(N2C(=O)c3cc4occc4n3CC2(C)C(=O)NC2CCCCCCC2)c1 (centres undefined)	none
Cc1ccc(Cn2nc3n(CCC(C)C)c(=O)c4ccccc4n3c2=O)cc1	none
Cc1ccc(C)c(C(=O)Cn2nc3n(C)c(=O)c4ccc(C(=O)NC5CCCC5)cc4n3c2=O)c1	none
Cc1cccc2c1cnn2C(=O)CCC(=O)N1CCN(C2CCCCC2)CC1	none
COc1ccc(N(C(=O)c2ccc(C)cc2)S(=O)(=O)c2ccc3c(c2)n(C)c(=O)n3C)cc1	none
COc1c2c(c(C)c3c1C(=O)OC3)O[C@@]1(C)C[C@@H](O)[C@]34O[C@](OC)(CC[C@]3(C)[C@H]1C2)OC4(C)C	none
O=C(Cn1nc2n(Cc3ccc(F)cc3)c(=O)c3ccccc3n2c1=O)NCc1ccc(Cl)cc1	none
Cc1ccc2nc(CO[C@H]3CN(C4CCN(C)CC4)C[C@H]3F)[nH]c2c1	none
CC1(C(=O)NC2CCCC2)Cn2cnc(C(=O)NCCCc3ccccc3)c2C(=O)N1C1CC1 (centres undefined)	none
CCOc1ccc(S(=O)(=O)NCCn2c(C(F)(F)F)nc3ccccc32)cc1	none
Cc1cc(O)c2c(c1)C(=O)c1cc(O)cc(O)c1C2=O	Methyltransferases active
COc1cc2c(cc1-c1c(C)noc1C)ncc1[nH]c(=O)n(C(C)c3ccccn3)c12 (centres undefined)	Methyltransferases active!
CCc1cc2c(cc3n2CC(C)(C(=O)NC2CCCCCC2)N(Cc2ccc(OC)cc2)C3=O)s1 (centres undefined)	none
CC(C)NC(=O)c1ccc2c(=O)n(Cc3ccccc3)c3nnc(SCC(N)=O)n3c2c1	none
CC(=O)NCC(=O)N1C2CCC1c1cc(Nc3ncc(C(F)(F)F)c(NC4CCC4)n3)ccc12 (centres undefined)	Methyltransferases active
COc1cc(C2Oc3c(OC)cc(CCCO)cc3C2CO)ccc1O[C@H]1O[C@H](C)[C@@H](O)[C@H](O)[C@@H]1O (some centres undefined)	none
COC(=O)c1ncn2c1C(=O)N(c1cc(C)ccc1C)C(C)(C(=O)NC1CCCCCC1)C2 (centres undefined)	none
CC1(CO)CC(O)C2(C)CCC3(C)C(=CCC4C5(C=O)CCC(OC6OC(C(=O)O)C(O)C(O)C6OC6OC(C(=O)O)C(O)C(O)C6O)C(C)(C)C5CCC43C)C2C1 (centres undefined)	Methyltransferases active
Cc1c(C)n(Cc2ccc(-c3ccccc3C(=O)O)cc2)c2ccc(C(=O)N[C@@H](C)c3ccc([N+](=O)[O-])cc3)cc12	Methyltransferases active
COc1cc2c(cc1OC)CN(CCc1ccc(NC(=O)c3cc(OC)c(OC)cc3NC(=O)c3cnc4ccccc4c3)cc1)CC2	none
COc1ccccc1CN1C(=O)c2nc3ccccc3n2CC1(C)C(=O)NC1CCC(C)CC1 (centres undefined)	none
COc1cc2nc(N3CCCN(C)CC3)nc(NC3CCN(Cc4ccccc4)CC3)c2cc1OC	Methyltransferases active
O=C(Nc1ccc(F)cc1F)N1Cc2c(sc3c2CCCC3)-n2cccc2C1c1cccc(F)c1 (centres undefined)	none
CC(CN1C(=O)c2ccc(-c3ccco3)n2CC1(C)C(=O)NC1CCCCCC1)c1ccccc1 (centres undefined)	none
COc1ccc(-n2c(=O)[nH]c3cccnc32)cc1OC	none
CCc1ccccc1NS(=O)(=O)c1ccc2c(c1)NC(=O)C(C)C(=O)N2 (centres undefined)	none
CCn1cc(-c2ccc(C)cc2)cc1C(=O)O	none
CCCn1c(=O)c2cc(Cl)ccc2n2c(SCC(=O)NC(C)C)nnc12	none
CO[C@@H]1[C@@H](O[C@H]2O[C@@H](C)[C@H](O[C@@H]3C[C@](C)(O)[C@H](O)[C@@H](C)O3)[C@@H](N(C)C)[C@@H]2O)[C@@H](CC=O)C[C@@H](C)[C@@H](O[C@H]2CC[C@H](N(C)C)[C@H](C)O2)/C=C/C=C/C[C@@H](C)OC(=O)C[C@H]1O	none
COC(=O)N(C)Cc1cccc(N2CCN(S(=O)(=O)c3cccc4ccccc34)CC2)c1F	none
C=CCn1c(=O)c2c(nc(-c3ccc(S(=O)(=O)O)cc3)n2C)n(C)c1=O	none
CCC(C)NC(=O)c1ccc2c(=O)n(Cc3ccccc3)c3nn(Cc4cccc(Cl)c4)c(=O)n3c2c1 (centres undefined)	none
O=[N+]([O-])c1ccc(CNc2nc(NCc3cccc(C(F)(F)F)c3)nc3nc[nH]c23)cc1	Methyltransferases active!
CC1CCC2(C(=O)OC3OC(CO)C(O)C(O)C3O)CCC3(C)C(=CCC4C5(C)CCC(O)C(C)(CO)C5CCC43C)C2C1(C)O (centres undefined)	none
COC(=O)CCNC(=O)C1CN(S(=O)(=O)c2cccs2)CC12CCCCC2 (centres undefined)	none
CC(C)CCn1c(=O)c2ccc(C(=O)NC3CCCC3)cc2n2c(=O)n(CC(=O)NC(C)C)nc12	none
CCCn1c(=O)c2ccc(C(=O)NCC(C)C)cc2n2c(=O)n(CC(=O)c3ccc(OCC)cc3)nc12	none
O=C(NC1CCCCC1)c1ccc2c(=O)nc3c(-c4ccc(Cl)cc4)n[nH]n3c2c1	none
CSCCC(NC(=O)c1ccccc1NC(=O)c1ccccc1)C(=O)O (centres undefined)	none
Cn1c(=O)c2[nH]cnc2n(C)c1=O	none
C/C=C/c1ccc(O[C@@H]2O[C@H](CO)[C@@H](O)[C@H](O)[C@H]2O)c(OC)c1	none
